Inconclusive results are not listed. Activity calls are given as the source filed them. Unless noted, the call rests on the fitted dose curve.
Key:
[1] = Primary qHTS for inhibitors of SARS-S pseudo-typed particle cell entry (AID 1479145); further: nearly all actives have a fitted effect of over 45% in size; further: potency means the concentration at half of the fitted maximal effect
[2] = Primary qHTS for Huh7 cytotoxicity: counterscreen for inhibitors of MERS-S pseudotyped particle cell entry (AID 1479147); on activity change, negative = cytotoxicity: on the % scale 0 is the no-effect control and ±100 the full control effect
[3] = Primary qHTS for inhibitors of MERS-S pseudo-typed particle cell entry (AID 1479149); further: nearly all actives have a fitted effect of over 60% in size
[4] = Primary qHTS for Vero E6 cytotoxicity: counterscreen for inhibitors of SARS-S pseudo-typed particle cell entry (AID 1479150); on activity change, negative = cytotoxicity: on the % scale 0 is the no-effect control and ±100 the full control effect
[5] = Primary qHTS for inhibitors of La Crosse Virus (LACV) - induced cell death in SH-SY5Y cells (AID 1508616; active means well fitted inhibition curve with a large enough effect;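 further: top concentration of the series differs between compounds; 0% = infected DMSO wells and 100% = uninfected DMSO wells; higher means more rescue of cells from virus-induced death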)
Procedure, shortened: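 Luminescent ATP readout (ATPLite 1step, 5 min room temperature) measured rescue from LACV-induced death after 6 days of infection at 0.01 MOI; normalized to infected DMSO wells and uninfected DMSO wells.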

CCC[C@@H]1C[C@@H](C(=O)N[C@@H]([C@H]2O[C@H](SC)[C@H](O)[C@@H](O)[C@H]2O)[C@@H](C)O)N(C)C1
inactive: Potency [1] | Potency [2] | Potency [3] | Potency [4]

O=c1cc(O)c(Cl)c[nH]1
inactive: Potency [1] | Potency [2] | Potency [3] | Potency [4]

CC(=O)CC/C=C(\C)CC/C=C(\C)CC/C=C(\C)CCC=C(C)C
inactive: Potency [1] | Potency [2] | Potency [3] | Potency [4]

NCC(=O)CCC(=O)O
inactive: Potency [1] | Potency [2] | Potency [3] | Potency [4]

COc1ccc2cc([C@H](C)C(=O)O)ccc2c1
inactive: Potency [1] | Potency [2] | Potency [3] | Potency [4]

O=c1[nH]c(=O)n([C@H]2O[C@H](CO)[C@@H](O)[C@@H]2O)cc1/C=C\Br
inactive: Potency [1] | Potency [2] | Potency [3] | Potency [4]

N#Cc1ccc(C(c2ccc(C#N)cc2)n2cncn2)cc1
inactive: Potency [1] | Potency [2] | Potency [3] | Potency [4]

CSCC[C@H](NC(=O)[C@H](Cc1ccc(OS(=O)(=O)O)cc1)NC(=O)[C@@H](N)CC(=O)O)C(=O)NCC(=O)N[C@@H](Cc1c[nH]c2ccccc12)C(=O)N[C@@H](CCSC)C(=O)N[C@@H](CC(=O)O)C(=O)N[C@@H](Cc1ccccc1)C(N)=O
inactive: Potency [1] | Potency [2] | Potency [3] | Potency [4]

CC1(C)O[C@H]2CC(=O)OC[C@]23[C@H]2CC[C@@]4(C)[C@H](c5ccoc5)OC(=O)[C@H]5O[C@]54[C@]2(C)C(=O)C[C@@H]13
inactive: Potency [1] | Potency [2] | Potency [3] | Potency [4]

CC(C(=O)O)c1ccc(/C=C2\CCCCC2=O)cc1 (stereo not given)
inactive: Potency [1] | Potency [2] | Potency [3] | Potency [4]

Cc1ccc(Cl)c(Nc2ccccc2C(=O)O)c1Cl
inactive: Potency [1] | Potency [2] | Potency [3] | Potency [4]

NC(=O)c1ncn([C@@H]2O[C@H](CO)[C@@H](O)[C@H]2O)c1O
inactive: Potency [1] | Potency [2] | Potency [3] | Potency [4]

O=C1c2ccccc2C(=O)c2c1ccc(O)c2O
inactive: Potency [1] | Potency [2] | Potency [3] | Potency [4]

C[C@]12C=CC(=O)C=C1CC[C@@H]1[C@@H]2[C@@H](O)C[C@@]2(C)[C@H]1CC[C@]2(O)C(=O)CO
inactive: Potency [1] | Potency [2] | Potency [3] | Potency [4]

O=C(NCC1CCCCN1)c1cc(OCC(F)(F)F)ccc1OCC(F)(F)F (stereo not given)
inactive: Potency [1] | Potency [2] | Potency [3] | Potency [4]

CN=C(NC#N)NCCSCc1nc[nH]c1C
inactive: Potency [1] | Potency [2] | Potency [3] | Potency [4]

CC(=O)OCC(=O)[C@@]1(O)[C@H](C)C[C@H]2[C@@H]3CCC4=CC(=O)C=C[C@]4(C)[C@@]3(F)[C@@H](O)C[C@@]21C
inactive: Potency [1] | Potency [2] | Potency [3] | Potency [4]

CC(=O)N(CC(O)CO)c1c(I)c(C(=O)NCCO)c(I)c(C(=O)NCC(O)CO)c1I (stereo not given)
inactive: Potency [1] | Potency [2] | Potency [3] | Potency [4]

CN(C)CCc1c[nH]c2ccc(Cn3cncn3)cc12
inactive: Potency [1] | Potency [2] | Potency [3] | Potency [4]

CCCCCCCC(=O)OCC(COC(=O)CCCCCCC)OC(=O)CCCCCCC
inactive: Potency [1] | Potency [2] | Potency [3] | Potency [4]

CCC(Cc1c(I)cc(I)c(N)c1I)C(=O)O (stereo not given)
inactive: Potency [1] | Potency [2] | Potency [3] | Potency [4]

CCOC(=O)[C@H](CCc1ccccc1)N[C@@H](C)C(=O)N1CCC[C@H]1C(=O)O
inactive: Potency [1] | Potency [2] | Potency [3] | Potency [4]

C[C@](O)(CS(=O)(=O)c1ccc(F)cc1)C(=O)Nc1ccc(C#N)c(C(F)(F)F)c1
inactive: Potency [1] | Potency [2] | Potency [3] | Potency [4]

CCCCC(O)/C=C(C)/C=C/C=C/C(=O)N1CCCC1=O (stereo not given)
inactive: Potency [1] | Potency [2] | Potency [3] | Potency [4]

O=C(Oc1ccccc1)c1ccccc1O
inactive: Potency [1] | Potency [2] | Potency [3] | Potency [4]

Oc1ccc(OCc2ccccc2)cc1
inactive: Potency [1] | Potency [2] | Potency [3] | Potency [4]

CCc1cccc(CC)c1NC(=O)CN(CC(=O)O)CC(=O)O
inactive: Potency [1] | Potency [2] | Potency [3] | Potency [4]

CC(CSC(=O)c1ccccc1)C(=O)N1C[C@@H](Sc2ccccc2)C[C@H]1C(=O)O (stereo not given in full)
inactive: Potency [1] | Potency [2] | Potency [3] | Potency [4]

Nc1ccc(C(=O)Oc2ccccc2)c(O)c1
inactive: Potency [1] | Potency [2] | Potency [3] | Potency [4]

CC(=O)Nc1ccc(CC(=O)O)cc1
inactive: Potency [1] | Potency [2] | Potency [4]

C[C@]12C=CC(=O)C=C1[C@@H](F)C[C@@H]1[C@@H]2[C@@H](O)C[C@@]2(C)[C@H]1CC[C@]2(O)C(=O)CO
inactive: Potency [1] | Potency [2] | Potency [3] | Potency [4]

NS(=O)(=O)c1cc(C(=O)O)cc(N2CCCC2)c1Oc1ccccc1
inactive: Potency [1] | Potency [2] | Potency [3] | Potency [4]

c1ccc(-c2nc[nH]c2-c2ccccc2)cc1
inactive: Potency [1] | Potency [2] | Potency [3] | Potency [4]

COc1ccc(NS(=O)(=O)c2ccc(N)cc2)nn1
inactive: Potency [1] | Potency [2] | Potency [3] | Potency [4]

Nc1nc(Cl)nc2c1ncn2[C@@H]1O[C@H](CO)[C@@H](O)[C@@H]1F
inactive: Potency [2] | Potency [4]
active: Potency [1] 20 µM

NS(=O)(=O)c1cc(-c2nn[nH]n2)c(NCc2cccs2)cc1Cl
inactive: Potency [1] | Potency [2] | Potency [3] | Potency [4]

CC(C)OC(=O)OCOP(=O)(CO[C@H](C)Cn1cnc2c(N)ncnc21)OCOC(=O)OC(C)C
inactive: Potency [1] | Potency [2] | Potency [3] | Potency [4]

Cc1cccc(C)c1NC(=O)c1cc(S(N)(=O)=O)c(Cl)cc1O
inactive: Potency [1] | Potency [2] | Potency [3] | Potency [4]

COc1ccccc1OCC(O)CO (stereo not given)
inactive: Potency [1] | Potency [2] | Potency [3] | Potency [4]

Cc1cc(C)nc(NS(=O)(=O)c2ccc(N)cc2)n1
inactive: Potency [1] | Potency [2] | Potency [3] | Potency [4]

N#C[C@H]1C[C@H]2C[C@@H]2N1C(=O)[C@@H](N)C12CC3CC(CC(O)(C3)C1)C2
inactive: Potency [1] | Potency [2] | Potency [3] | Potency [4]

Cc1cc2c(cc1S(N)(=O)=O)S(=O)(=O)CCC2
inactive: Potency [1] | Potency [2] | Potency [4]

CC(=O)Nc1c(I)c(NC(C)=O)c(I)c(C(=O)O)c1I
inactive: Potency [1] | Potency [2] | Potency [3] | Potency [4]

NC(N)=NCCN1CCCCCCC1
inactive: outcome [1] inactive [at 0.573 µM] | outcome [2] inactive [at 0.573 µM] | outcome [3] inactive [at 0.573 µM] | activity change, negative = cytotoxicity [4] 3.58% [at 0.573 µM]

CN(C)CCOC(=O)COc1ccc(Cl)cc1
inactive: Potency [1] | Potency [2] | Potency [3] | Potency [4]

O=S(=O)(O)CCS
inactive: Potency [1] | Potency [2] | Potency [3] | Potency [4]

O=c1oc2ccccc2c(O)c1Cc1c(O)c2ccccc2oc1=O
inactive: Potency [1] | Potency [2] | Potency [3] | Potency [4] | outcome [5]

CCCCCCCCCCCCCCCCCC(=O)O
inactive: Potency [1] | Potency [2] | Potency [3] | Potency [4]

CC(C(=O)O)c1ccc2c(c1)[nH]c1ccc(Cl)cc12 (stereo not given)
inactive: Potency [1] | Potency [2] | Potency [3] | Potency [4]

CC(C(=O)O)c1cccc(Oc2ccccc2)c1 (stereo not given)
inactive: Potency [1] | Potency [2] | Potency [4]

CC(C)(C(=O)c1cccnc1)c1cccnc1
inactive: Potency [1] | Potency [2] | Potency [3] | Potency [4]

COc1ccc(C(=O)CC(=O)c2ccc(C(C)(C)C)cc2)cc1
inactive: Potency [1] | Potency [2] | Potency [3] | Potency [4]

CN[C@@H]1CCc2[nH]c3ccc(C(N)=O)cc3c2C1
inactive: Potency [1] | Potency [2] | Potency [3] | Potency [4]

CCCc1ccc(OCC(=O)N2CCN(C(=O)COc3ccc(CCC)cc3OC)CC2)c(OC)c1
inactive: Potency [1] | Potency [2] | Potency [4]

N[C@@H](Cc1cc(I)c(Oc2ccc(O)c(I)c2)c(I)c1)C(=O)O
inactive: Potency [1] | Potency [2] | Potency [3] | Potency [4]

CC(=O)Nc1ccc(C(=O)O)cc1
inactive: Potency [1] | Potency [2] | Potency [4]

CN(C)CCN(Cc1ccsc1)c1ccccn1
inactive: Potency [1] | Potency [2] | Potency [3] | Potency [4]

CN1C[C@H](C(=O)N[C@]2(C)O[C@@]3(O)[C@@H]4CCCN4C(=O)[C@H](Cc4ccccc4)N3C2=O)C=C2c3cccc4[nH]cc(c34)C[C@H]21
inactive: Potency [1] | Potency [2] | Potency [3] | Potency [4]

Cn1nnc2c(C(N)=O)ncn2c1=O
inactive: Potency [1] | Potency [2] | Potency [3] | Potency [4]

CC(=O)NCCCS(=O)(=O)O
inactive: Potency [1] | Potency [2] | Potency [3] | Potency [4]

CCCCOCCOC(=O)c1cccnc1
inactive: Potency [1] | Potency [2] | Potency [3] | Potency [4]

CS(=O)(=O)c1ccc([C@@H](O)[C@@H](CF)NC(=O)C(Cl)Cl)cc1
inactive: Potency [1] | Potency [2] | Potency [3] | Potency [4]

O=C(O)c1ccccc1Nc1cccc(C(F)(F)F)c1
inactive: Potency [1] | Potency [2] | Potency [3] | Potency [4]

CC(=O)OCC(=O)[C@@]1(O)CC[C@H]2[C@@H]3CCC4=CC(=O)C=C[C@]4(C)[C@@]3(F)[C@@H](O)C[C@@]21C
inactive: Potency [1] | Potency [2] | Potency [3] | Potency [4]

CC[C@H](C)[C@H](N)C(=O)O
inactive: Potency [1] | Potency [2] | Potency [3] | Potency [4]

CN1CCN2c3ncccc3Cc3ccccc3C2C1 (stereo not given)
inactive: Potency [2] | Potency [3] | Potency [4]

c1ccc2sc(SN3CCOCC3)nc2c1
inactive: Potency [1] | Potency [3] | Potency [4]

CCN[C@H]1CN(CCCOC)S(=O)(=O)c2sc(S(N)(=O)=O)cc21
inactive: Potency [1] | Potency [2] | Potency [4]

NC(N)=NC(=O)Cc1c(Cl)cccc1Cl
inactive: Potency [1] | Potency [2] | Potency [4]

CN1C(C(=O)Nc2ccccn2)=C(O)c2sccc2S1(=O)=O
inactive: Potency [2] | Potency [3] | Potency [4]

CO[C@@]1(NC(=O)C(C(=O)O)c2ccc(O)cc2)C(=O)N2C(C(=O)O)=C(CSc3nnnn3C)CO[C@@H]21 (stereo not given in full)
inactive: Potency [1] | Potency [2] | Potency [4]

CCN1CC(CCN2CCOCC2)C(c2ccccc2)(c2ccccc2)C1=O (stereo not given)
inactive: Potency [2] | Potency [3] | Potency [4]

NC(CO)(CO)CO
inactive: Potency [2] | Potency [3] | Potency [4]

Nc1ncnc2nc[nH]c12
inactive: Potency [1] | Potency [2] | Potency [4]

O=C(O)CCCCC1CCSS1 (stereo not given)
inactive: Potency [1] | Potency [3] | Potency [4]
